Reference: PubChem BioAssay (NCATS)
Inconclusive results are not listed. Entries that show only a call come without a potency. Activity calls are given as the source filed them. Unless noted, calls follow the shape of the dose curve; as a rule, active = well fitted curve in the direction sought with a large enough effect; inconclusive = small, poorly fitted or top-dose-only effect, or another doubt; inactive = no such curve, though single readings can be large; an effect the other way counts as inactive or inconclusive.

Experiments:
[1] = qHTS drug screen for cell cycle checkpoint inhibitors in PARPi-resistant BRCA-mutant ovarian cancer cell lines. (AID 1963452; calls by dose curve); conditions: PEO1/OlaR viability, CellTiter-Glo luminescence, 96 h, stronger effect = lower value
Method in brief: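 PEO1, PEO4 and PEO1/OlaR ovarian cancer cells, 600 per well, exposed 96 h at 37C to a dilution series. Viability read by CellTiter-Glo luminescence, normalized to DMSO and empty wells; activity summarized as Z-AUC.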

[2] = qHTS profiling for inhibitors of Plasmodium falciparum proliferation (AID 504749); also: nearly all actives have a fitted effect of over 60% in size; conditions: P. falciparum in erythrocytes, SYBR Green DNA, 72 h
Method in brief: (§1)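 Each compound contacts P. falciparum-infected red blood cells for 72 h at 37 C; lysis buffer (Tris, EDTA, saponin, Triton X, SYBR Green I) is added and fluorescence measured next morning; values normalized to controls.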

[3] = test system: 3D7; assay: as above; conditions: P. falciparum in erythrocytes, SYBR Green DNA, 72 h; series mostly up to 28.7 µM
Method in brief: as §1

[4] = test system: 7G8; assay: as above; conditions: P. falciparum in erythrocytes, SYBR Green DNA, 72 h; series mostly up to 28.7 µM
Method in brief: as §1

[5] = test system: AA1029; assay: as above; conditions: P. falciparum in erythrocytes, SYBR Green DNA, 72 h; series mostly up to 28.7 µM
Method in brief: as §1

[6] = test system: AS120; assay: as above; conditions: P. falciparum in erythrocytes, SYBR Green DNA, 72 h; series mostly up to 28.7 µM
Method in brief: as §1

[7] = test system: ATS189; assay: as above; conditions: P. falciparum in erythrocytes, SYBR Green DNA, 72 h; series mostly up to 28.7 µM
Method in brief: as §1

[8] = test system: ATS95; assay: as above; conditions: P. falciparum in erythrocytes, SYBR Green DNA, 72 h; series mostly up to 28.7 µM
Method in brief: as §1

[9] = test system: C2A; assay: as above; conditions: P. falciparum in erythrocytes, SYBR Green DNA, 72 h; series mostly up to 28.7 µM
Method in brief: as §1

[10] = test system: CP185; assay: as above; conditions: P. falciparum in erythrocytes, SYBR Green DNA, 72 h; series mostly up to 28.7 µM
Method in brief: as §1

[11] = test system: CP191; assay: as above; conditions: P. falciparum in erythrocytes, SYBR Green DNA, 72 h; series mostly up to 28.7 µM
Method in brief: as §1

[12] = test system: CP192; assay: as above; conditions: P. falciparum in erythrocytes, SYBR Green DNA, 72 h; series mostly up to 28.7 µM
Method in brief: as §1

[13] = KB-3-1 P-gp reporter qHTS against the NCATS DSHEA and TCM libraries (AID 1919975); conditions: KB-3-1 parental cells, CellTiter-Glo luminescence viability, 72 h; series mostly up to 26.1 µM
Method in brief: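 Parental KB-3-1 human cervical adenocarcinoma cells (500 cells/well, DMEM + 10% FBS) were treated with substances for ~72 h at 37C; viability was read by CellTiter-Glo luminescence.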

[14] = qHTS Counterscreen for compound interference against the NCATS DSHEA and TCM libraries (AID 1919978); conditions: firefly luciferase detection reagent interference, luminescence
Method in brief: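 D-luciferin (1 uM final) or 100 mM potassium phosphate buffer alone was preincubated 15 min at RT with compounds (19.5 nM to 39.8 uM final). Luciferin detection reagent was then added and luminescence read after 30 min at RT.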

[15] = Dual reporter qHTS for agonist of Pregnane X Receptor (hPXR) against the NCATS DSHEA and TCM libraries: Fluorescence readout (AID 1920058); conditions: PXR dual reporter cells; series mostly up to 40 µM
Method in brief: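 Cells were plated at 2000 per well and allowed to attach for 5 h. Test substances were pinned in and incubated roughly 24 h. CellTiter-Fluor was then added and fluorescence measured after 1 h.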

[16] = target: Nuclear receptor subfamily 1 group I member 2 (Homo sapiens) (UniProt O75469); assay: Dual reporter qHTS for agonist of Pregnane X Receptor (hPXR) against the NCATS DSHEA and TCM libraries: Luminescence readout (AID 1920059); conditions: hPXR dual reporter cells, luciferase luminescence agonist; series mostly up to 40 µM
Method in brief: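 hPXR-Luc HepG2 cells, 2000/well in 5% charcoal-stripped FBS medium, attached 5 h, then exposed 24 h at 37C to compounds. Viability by CellTiter-Fluor, then luciferase luminescence with ONE-Glo.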

[17] = target: Nuclear receptor subfamily 1 group I member 2 (Homo sapiens) (UniProt O75469); assay: Dual reporter qHTS for antagonist of Pregnane X Receptor (hPXR) against the NCATS DSHEA and TCM libraries: Luminescence Readout (AID 1920060); conditions: hPXR dual reporter cells, luciferase luminescence, antagonist mode; series mostly up to 40 µM;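 also: HepG2 cells carrying hPXR luciferase reporter stimulated with rifampicin at 2 µM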
Method in brief: (§2)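 Antagonist mode: rifampicin 2 uM final co-added with compounds to hPXR-LucHepG2 cells for 24 h at 37C. Viability by CellTiter-Fluor, Ex/Em 405/540 nm, 1 h; reporter by ONE-Glo luminescence.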

[18] = Dual reporter qHTS for antagonist of Pregnane X Receptor (hPXR) against the NCATS DSHEA and TCM libraries: Fluorescence Readout (AID 1920061); conditions: PXR dual reporter cells, antagonist mode; series mostly up to 40 µM
Method in brief: as §2

[19] = measured here: PEO1 parental Z-AUC
[20] = at 28.7 µM (top of the series), parasite line A
[21] = at 28.7 µM (top of the series), parasite line B

Chain of Nuclear receptor subfamily 1 group I member 2 (Homo sapiens) (O75469 whole entry, looked up): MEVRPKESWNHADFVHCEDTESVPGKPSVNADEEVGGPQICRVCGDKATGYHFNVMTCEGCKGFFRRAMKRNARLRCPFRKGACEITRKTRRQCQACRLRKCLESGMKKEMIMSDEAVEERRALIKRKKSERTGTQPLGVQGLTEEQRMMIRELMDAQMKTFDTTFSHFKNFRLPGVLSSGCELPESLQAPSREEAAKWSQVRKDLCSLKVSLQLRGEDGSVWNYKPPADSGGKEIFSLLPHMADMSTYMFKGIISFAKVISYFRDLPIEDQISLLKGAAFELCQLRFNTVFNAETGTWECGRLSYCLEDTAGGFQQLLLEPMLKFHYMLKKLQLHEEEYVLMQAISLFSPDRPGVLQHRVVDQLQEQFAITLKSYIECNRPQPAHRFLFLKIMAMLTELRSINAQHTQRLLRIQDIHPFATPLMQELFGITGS

O=c1[nH]c(=O)n([C@H]2C[C@H](O)[C@@H](CO)O2)cc1I
Z-AUC [1]: 1.59 (inactive) | Z-AUC [1, 19]: 0.705 | Z-AUC ([1]; measured here: PEO4 Z-AUC): 0.916

O=C(O)/C=C/c1ccc(Cn2ccnc2)cc1
Z-AUC [1]: 1.62 (inactive) | Z-AUC [1, 19]: 1.73 | Z-AUC ([1]; measured here: PEO4 Z-AUC): 2.28

Cc1c(C)c2c(c(C)c1OC(=O)c1cccnc1)CC[C@@](C)(CCC[C@H](C)CCC[C@H](C)CCCC(C)C)O2
activity, negative = inhibition [2, 20]: -3.82% (inactive) | activity, negative = inhibition [2, 21]: -2.45% (inactive) | Potency [3]: inactive | Potency [4]: inactive | Potency [5]: inactive | Potency [6]: inactive | Potency [7]: inactive | Potency [8]: inactive | Potency [9]: inactive | Potency [10]: inactive | outcome [11]: inactive | outcome [12]: inactive

Cc1ccsc1C(=CCCN1CCC[C@@H](C(=O)O)C1)c1sccc1C
Z-AUC [1]: -0.0792 (inactive) | Z-AUC [1, 19]: 0.789 | Z-AUC ([1]; measured here: PEO4 Z-AUC): 0.901 | activity, negative = inhibition [2, 20]: 0.673% (inactive) | activity, negative = inhibition [2, 21]: 3.18% (inactive) | Potency [3]: inactive | Potency [4]: inactive | Potency [5]: inactive | Potency [6]: inactive | Potency [7]: inactive | Potency [8]: inactive | Potency [9]: inactive | Potency [10]: inactive | outcome [11]: inactive | outcome [12]: inactive

Cc1ccc(C(C)C)c(O)c1
outcome [13]: inactive | max response [14]: 0.241% (inactive) | outcome [15]: inactive | outcome [16]: inactive | outcome [17]: inactive | outcome [18]: inactive | activity, negative = inhibition [2, 20]: 4.16% (inactive) | activity, negative = inhibition [2, 21]: -10.5% (inactive) | Potency [3]: inactive | Potency [4]: inactive | Potency [5]: inactive | Potency [6]: inactive | Potency [7]: inactive | Potency [8]: inactive | Potency [9]: inactive | Potency [10]: inactive | outcome [11]: inactive | outcome [12]: inactive

CCCCCCCCCCCCCCCCCCO
activity, negative = inhibition [2, 20]: 2.93% (inactive) | activity, negative = inhibition [2, 21]: 2.31% (inactive) | Potency [3]: inactive | Potency [4]: inactive | Potency [5]: inactive | Potency [6]: inactive | Potency [7]: inactive | Potency [8]: inactive | Potency [9]: inactive | Potency [10]: inactive | outcome [11]: inactive | outcome [12]: inactive

CCOC(=O)[C@H](CCc1ccccc1)N[C@@H](C)C(=O)N1CCC[C@H]1C(=O)O
Z-AUC [1]: 0.643 (inactive) | Z-AUC [1, 19]: 0.764 | Z-AUC ([1]; measured here: PEO4 Z-AUC): 0.867 | activity, negative = inhibition [2, 20]: 7.69% (inactive) | Potency [3]: inactive | Potency [4]: inactive | Potency [6]: inactive | Potency [7]: inactive | Potency [8]: inactive | Potency [9]: inactive | Potency [10]: inactive | outcome [11]: inactive | outcome [12]: inactive

CCN(CC)S(=O)(=O)c1ccc(C(=O)O)cc1
activity, negative = inhibition [2, 20]: 7.39% (inactive) | activity, negative = inhibition [2, 21]: 20.6% (inactive) | Potency [3]: inactive | Potency [4]: inactive | Potency [5]: inactive | Potency [6]: inactive | Potency [7]: inactive | Potency [8]: inactive | Potency [9]: inactive | Potency [10]: inactive | outcome [11]: inactive

O=c1[nH]cnc2nc[nH]c12
activity, negative = inhibition [2, 20]: -7.68% (inactive) | activity, negative = inhibition [2, 21]: 15.5% (inactive) | Potency [3]: inactive | Potency [4]: inactive | Potency [5]: inactive | Potency [6]: inactive | Potency [7]: inactive | Potency [8]: inactive | Potency [9]: inactive | Potency [10]: inactive | outcome [11]: inactive | outcome [12]: inactive

O=C(/C=C/c1ccccc1)OCc1ccccc1
activity, negative = inhibition [2, 20]: 4.66% (inactive) | activity, negative = inhibition [2, 21]: -29.4% (inactive) | Potency [3]: inactive | Potency [4]: inactive | Potency [5]: inactive | Potency [6]: inactive | Potency [7]: inactive | Potency [8]: inactive | Potency [9]: inactive | Potency [10]: inactive | outcome [11]: inactive | outcome [12]: inactive

COc1ccc(C(=O)N2CCN(CC(=O)N3CCOCC3)CC2)cc1
activity, negative = inhibition [2, 20]: 2.87% (inactive) | activity, negative = inhibition [2, 21]: 20.6% (inactive) | Potency [3]: inactive | Potency [4]: inactive | Potency [5]: inactive | Potency [6]: inactive | Potency [7]: inactive | Potency [8]: inactive | Potency [9]: inactive | Potency [10]: inactive | outcome [11]: inactive | outcome [12]: inactive

Cc1cc(NC(=O)C2=C(O)c3ccccc3S(=O)(=O)N2C)no1
activity, negative = inhibition [2, 20]: 12.7% (inactive) | activity, negative = inhibition [2, 21]: -1.12% (inactive) | Potency [3]: inactive | Potency [4]: inactive | Potency [5]: inactive | Potency [6]: inactive | Potency [7]: inactive | Potency [8]: inactive | Potency [9]: inactive | Potency [10]: inactive | outcome [11]: inactive | outcome [12]: inactive

CC(O)CCCCn1c(=O)c2c(ncn2C)n(C)c1=O (centres undefined)
activity, negative = inhibition [2, 20]: 9.1% (inactive) | activity, negative = inhibition [2, 21]: 4.96% (inactive) | Potency [3]: inactive | Potency [4]: inactive | Potency [5]: inactive | Potency [6]: inactive | Potency [7]: inactive | Potency [8]: inactive | Potency [9]: inactive | Potency [10]: inactive | outcome [11]: inactive | outcome [12]: inactive

CC1CCN(CCCC(=O)c2ccc(F)cc2)CC1
activity, negative = inhibition [2, 20]: 12.5% (inactive) | activity, negative = inhibition [2, 21]: 9.34% (inactive) | Potency [3]: inactive | Potency [4]: inactive | Potency [5]: inactive | Potency [6]: inactive | Potency [7]: inactive | Potency [8]: inactive | Potency [9]: inactive | Potency [10]: inactive | outcome [11]: inactive | outcome [12]: inactive

CCCCOC(=O)c1ccc(N)cc1
activity, negative = inhibition [2, 20]: 5.58% (inactive) | activity, negative = inhibition [2, 21]: 10.8% (inactive) | Potency [3]: inactive | Potency [4]: inactive | Potency [5]: inactive | Potency [6]: inactive | Potency [7]: inactive | Potency [8]: inactive | Potency [9]: inactive | Potency [10]: inactive | outcome [11]: inactive | outcome [12]: inactive

CC(=O)Nc1ccc(C(=O)O)cc1
activity, negative = inhibition [2, 20]: 7.84% (inactive) | activity, negative = inhibition [2, 21]: 3.26% (inactive) | Potency [3]: inactive | Potency [4]: inactive | Potency [5]: inactive | Potency [6]: inactive | Potency [7]: inactive | Potency [8]: inactive | Potency [9]: inactive | Potency [10]: inactive | outcome [11]: inactive | outcome [12]: inactive

Cc1ncc(CO)c(CN)c1O
activity, negative = inhibition [2, 20]: 7.32% (inactive) | activity, negative = inhibition [2, 21]: 18.3% (inactive) | Potency [3]: inactive | Potency [4]: inactive | Potency [5]: inactive | Potency [6]: inactive | Potency [7]: inactive | Potency [8]: inactive | Potency [9]: inactive | Potency [10]: inactive | outcome [11]: inactive | outcome [12]: inactive

CC1CCc2cc(F)cc3c(=O)c(C(=O)O)cn1c23 (centres undefined)
activity, negative = inhibition [2, 20]: -7.54% (inactive) | activity, negative = inhibition [2, 21]: 6.45% (inactive) | Potency [3]: inactive | Potency [4]: inactive | Potency [5]: inactive | Potency [6]: inactive | Potency [7]: inactive | Potency [8]: inactive | Potency [9]: inactive | Potency [10]: inactive | outcome [11]: inactive | outcome [12]: inactive

CCN(CC)CCc1nc(-c2ccccc2)no1
activity, negative = inhibition ([2]; at 12.8 µM (top of the series), parasite line A): -7.93% (inactive) | activity, negative = inhibition ([2]; at 12.8 µM (top of the series), parasite line B): -5.26% (inactive) | Potency [3]: inactive | Potency [4]: inactive | Potency [5]: inactive | Potency [6]: inactive | Potency [7]: inactive | Potency [8]: inactive | Potency [9]: inactive | Potency [10]: inactive | outcome [11]: inactive | outcome [12]: inactive
